Source: PubChem BioAssay AID1159580 (chemical genetic matrix, 2015)
Values joined by “and” are separate entries in the source; they are usually repeats but may differ in a detail not shown here. Equal entries are not always repeated. Hit rate of the full screen: of about 5,500 compounds, about 2,000 (36%) were called active. Roughly 18% stayed inconclusive and do not appear here. Cut-off read from the data, not from the text of the source: active = normalized growth mostly below about 0.91 (no sharp cut-off); inconclusive = no clear call, values can overlap the other calls; inactive = mostly above about 0.92. This is one part of the list.

Test: chemical genetic growth profiling, strain panel (AID 1159580);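 note: tested at 20 µM; growth read once vehicle control cultures reached saturation at 30 °C; 1 = growth at the plate median or of vehicle wells; lower values mean less growth of the strain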
Settings: S. cerevisiae deletion strains, growth OD

Measured: normalized growth

O=C(CCCN1CCC2(CC1)C(=O)NCN2c1ccccc1)c1ccc(F)cc1
inactive: locus YAL021C, strain ccr4, active compounds read low 0.956 | locus YAL026C, strain drs2, active compounds read low 0.981 | locus YAL030W, strain snc1, active compounds read low 0.983 | locus YAL040C, strain CLN3, active compounds read low 0.989 | locus YBL061C, strain skt5, active compounds read low 0.979 | locus YBR009C, strain hhf1, active compounds read low 1.02 | locus YBR021W, strain FUR4, active compounds read low 1 | locus YBR023C, strain chs3, active compounds read low 0.995 | locus YBR171W, strain sec66, active compounds read low 0.965 | locus YBR229C, strain ROT2, active compounds read low 0.964 | locus YBR231C, strain swc5, active compounds read low 1.04 | locus YBR279W, strain paf1, active compounds read low 0.983 | locus YCL016C, strain dcc1, active compounds read low 0.975 | locus YCL029C, strain bik1, active compounds read low 0.995 | locus YCL061C, strain MRC1 (second series), active compounds read low 0.999 | locus YCL061C, strain MRC1, active compounds read low 0.981 | locus YCL069W, strain vba3, active compounds read low 0.98 | locus YCR088W, strain abp1, active compounds read low 0.982 | locus YDL005C, strain med2, active compounds read low 0.961 | locus YDL035C, strain GPR1, active compounds read low 0.992 | locus YDL040C, strain nat1, active compounds read low 0.982 | locus YDL074C, strain BRE1, active compounds read low 0.972 | locus YDL101C, strain DUN1, active compounds read low 0.984 | locus YDL134C, strain PPH21, active compounds read low 1.01 | locus YDL185W, strain tfp1, active compounds read low 0.969 | locus YDL192W, strain arf1, active compounds read low 0.997 | locus YDR001C, strain nth1, active compounds read low 0.979 | locus YDR069C, strain doa4, active compounds read low 0.946 | locus YDR101C, strain arx1, active compounds read low 0.988 | locus YDR137W, strain rgp1, active compounds read low 0.993 | locus YDR150W, strain NUM1, active compounds read low 0.996 | locus YDR159W, strain sac3, active compounds read low 0.998 | locus YDR162C, strain NBP2, active compounds read low 0.999 | locus YDR195W, strain ref2 1.01 | locus YDR297W, strain sur2, active compounds read low 0.981 | locus YDR318W, strain mcm21, active compounds read low 0.993 | locus YDR334W, strain swr1, active compounds read low 0.969 | locus YDR335W, strain msn5, active compounds read low 0.966 | locus YDR363W, strain ESC2, active compounds read low 0.999 | locus YDR388W, active compounds read low 0.996 | locus YDR392W, strain spt3, active compounds read low 0.881 | locus YDR502C, strain sam2, active compounds read low 0.989 | locus YEL003W, strain gim4, active compounds read low 0.991 | locus YEL037C, strain rad23, active compounds read low 0.983 | locus YEL061C, strain CIN8 (second series), active compounds read low 0.992 | locus YEL061C, strain CIN8, active compounds read low 0.988 | locus YER002W, strain NOP16, active compounds read low 0.993 | locus YER015W, strain faa2, active compounds read low 1 | locus YER016W, strain bim1, active compounds read low 0.936 | locus YER110C, active compounds read low 0.99 | locus YER111C, strain swi4, active compounds read low 0.966 | locus YER155C, strain BEM2 (second series), active compounds read low 0.966 | locus YER155C, strain BEM2, active compounds read low 1 | locus YER167W, strain BCK2, active compounds read low 0.995 | locus YFR010W, strain ubp6, active compounds read low 1 | locus YGL078C, strain dbp3, active compounds read low 0.994 | locus YGL086W, strain mad1, active compounds read low 0.988 | locus YGL167C, strain pmr1, active compounds read low 0.922 | locus YGL173C, strain kem1, active compounds read low 0.998 | locus YGL227W, strain vid30, active compounds read low 0.993 | locus YGL240W, strain doc1, active compounds read low 0.991 | locus YGL248W, strain PDE1, active compounds read low 0.975 | locus YGL253W, strain hxk2, active compounds read low 0.993 | locus YGR078C, strain PAC10, active compounds read low 0.967 | locus YGR135W, strain pre9, active compounds read low 0.997 | locus YGR229C, strain SMI1, active compounds read low 0.994 and 0.978 | locus YGR252W, strain gcn5, active compounds read low 0.96 | locus YHR013C, strain ard1, active compounds read low 0.91 | locus YHR027C, strain rpn1, active compounds read low 0.994 | locus YHR030C, strain SLT2, active compounds read low 1 and 0.988 | locus YHR079C, strain IRE1 (second series), active compounds read low 0.989 | locus YHR079C, strain IRE1, active compounds read low 1.01 | locus YHR094C, strain hxt1, active compounds read low 0.998 | locus YHR129C, strain ARP1, active compounds read low 1 | locus YHR142W, strain chs7, active compounds read low 0.964 | locus YHR200W, strain rpn10, active compounds read low 0.987 | locus YIL066C, strain RNR3, active compounds read low 0.972 | locus YIL073C, strain SPO22, active compounds read low 1.07 | locus YIL125W, strain kgd1, active compounds read low 0.984 | locus YIR030C, strain dcg1, active compounds read low 0.994 | locus YJL092W, strain hpr5, active compounds read low 0.974 | locus YJL095W, strain BCK1 (second series), active compounds read low 0.982 | locus YJL095W, strain BCK1, active compounds read low 0.968 and 1.01 | locus YJL115W, strain asf1, active compounds read low 0.966 | locus YJL129C, strain trk1, active compounds read low 0.949 | locus YJL134W, strain LCB3, active compounds read low 1 | locus YJL154C, strain vps35, active compounds read low 0.969 | locus YJL164C, strain tpk1, active compounds read low 0.984 | locus YJL166W, strain qcr8, active compounds read low 0.99 | locus YJL168C, strain set2, active compounds read low 0.986 | locus YJL187C, strain SWE1 (second series), active compounds read low 0.969 | locus YJR043C, strain POL32, active compounds read low 0.997 | locus YJR066W, strain TOR1, active compounds read low 0.938 | locus YJR075W, strain HOC1, active compounds read low 0.985 and 0.996
